High-throughput results as filed in PubChem BioAssay.
Sampled rows, rich in hits. Any-hit rate of the full collection: about 4.6%.
SKKanGAS inh – SKKanGAS growth inhibition; S. pyogenes SKKanGAS, kanamycin growth, BacTiter-Glo, 6 h; inhibition, % at 7.5 µM; 300,000 tested, 1.3% active;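 active = mean replicate score, as percent of positive control median, at least 50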;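 also: strain carries kanamycin resistance gene driven by streptokinase promoter and grows in 40 µg/ml kanamycin; loss of luminescence reflects streptokinase promoter inhibition or plain growth inhibition; 0% = median of DMSO wells and 100% = positive control at its reference dose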
tim10-1 inh – tim10-1 yeast growth inhibition; S. cerevisiae tim10-1 ts strain growth, BacTiter-Glo, 24 h; inhibition, % at 20 µM; 330,000 tested, 2.2% active;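 active = inhibition of at least 40%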;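 also: mutant grown at 25 °C; 0% = DMSO wells with yeast and 100% = wells holding no yeast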
PfHsp90 set2 – growth inhibition of yeast expressing Plasmodium Hsp90; S. cerevisiae expressing PfHsp90, BacTiter-Glo ATP, 48 h; yeast lacking PDR1 and PDR3 efflux regulators; inhibition, % at 9.4 µM; 310,000 tested, 0.32% active;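 active = every replicate shows inhibition above about 80%, whatever the replicate mean, limit read from the data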;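 also: 0% = DMSO neutral controls and 100% = 20 µM radicicol positive controls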
V-ATPase pHluor – yeast V-ATPase proton transport regulation by pHLuorin. S. cerevisiae, pHLuorin cytosolic pH fluorescence. 350,000 tested, 0.37% active. AID 504577. response, % at 10 µM; in the data active = response mostly above about 7.3%, no sharp cut-off; inactive = mostly below about 5.4%; also: actives read high
tim23-1 inh – tim23-1 yeast growth inhibition; S. cerevisiae tim23-1 growth, BacTiter-Glo luminescence, 24 h; 330,000 tested, 1.3% active; inhibition, % at 20 µM;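 active = growth inhibition of the mutant yeast at or above 50%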;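 also: temperature-sensitive mutant grown at 25 °C; plate controls were DMSO-treated mutant yeast for no effect and medium wells lacking yeast for full effect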
TIM10 inh – TIM10 yeast growth inhibition. S. cerevisiae TIM10 strain growth, BacTiter-Glo luminescence, 24 h. inhibition, % at 10 µM. 330,000 tested, 1.4% active;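 active = inhibition of 40% or more at the single tested concentration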;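 also: wild-type TIM10 isogenic control strain grown at permissive 25 °C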
Starred values were filed as active, the others as inactive; . = no result shown.

SMILES | SKKanGAS inh | tim10-1 inh | PfHsp90 set2 | V-ATPase pHluor | tim23-1 inh | TIM10 inh
CCCN(CCC)c1nc(-c2ccccn2)nc2ccccc12 | 97* | 17 | -4 | -2 | -21 | 32
N#Cc1c(-c2ccccc2)nc(SCc2ccc(Cl)cc2)[nH]c1=O | 61* | 23 | -9 | -2 | 16 | 11
O=C(Nc1ccc(F)cc1)C1CCCN(C2=NS(=O)(=O)c3ccccc32)C1 (stereo not drawn) | . | 8 | 20 | 2 | 6 | -5
COc1ccc(C2CC(=O)c3cnc(N4CCN(Cc5ccccc5)CC4)nc3C2)cc1 (stereo not drawn) | 56* | 33 | -12 | 3 | 20 | 20
COc1cc(/C=C2\S/C(=N/S(=O)(=O)c3ccccc3)NC2=O)c([N+](=O)[O-])cc1OC | 68* | 9 | -35 | 2 | 12 | 21
CC1(c2nnc(Cc3ccccc3)o2)CC(c2ccccc2[N+](=O)[O-])=NO1 (stereo not drawn) | 0 | 0 | 108* | -12 | 9 | -13
CC(C)CC(=O)Nc1nnc(S(=O)(=O)N2CCc3ccccc32)s1 | 1 | 2 | -5 | 5 | -4 | -15
CCOC(=O)N1CCN(S(=O)(=O)c2ccc(C(=O)Nc3nnc(C)o3)cc2)CC1 | -4 | 15 | 12 | -6 | -1 | -10
COc1cccc(/C=C/C(=O)OCC(=O)Nc2nnc(-c3ccccc3)o2)c1 | 63* | 10 | . | -1 | 2 | -7
CC1(C)CC1C(=O)Nc1ccc([N+](=O)[O-])cc1Br (stereo not drawn) | -1 | 4 | 13 | -4 | 16 | -2
CC(C)(O)c1[nH]c2cc(F)ccc2c1C(C)(C)O | 90* | . | 9 | 2 | . | .
Oc1c(N=NC(=S)Nc2ccccc2F)c2ccccc2n1Cc1ccc(F)cc1 | 66* | 19 | -37 | 5 | 19 | 31
COc1cccc(CN(C)C(=O)c2ccc(S(=O)(=O)Nc3cccc(C)c3C)cc2)c1OC | . | . | . | 1 | . | .
S=C(NCCCN1CCOCC1)N(Cc1ccccc1)Cc1ccccc1 | -1 | 17 | 6 | -2 | -4 | 10
CCOC(=O)C1(Cc2cccc(OC)c2)CCN(Cc2cnc(C)s2)CC1 | -3 | 5 | -8 | 4 | 5 | 3
COc1cccc(/C=C/c2nc(C#N)c(NCC(C)C)o2)c1 | 5 | -1 | -6 | -3 | 38 | 14
O=C(Cn1ccc(=O)[nH]c1=O)Nc1ccc(O)c([N+](=O)[O-])c1 | . | . | 16 | -2 | . | .
CCCC(=O)NC(c1ccc2c(c1)OCO2)c1cc(Cl)c2cccnc2c1O (stereo not drawn) | 62* | 34 | 99* | 4 | 43 | -16
Nc1nonc1-c1nc2ccccc2n1CC(=O)N/N=C/c1ccc(-c2cccc(C(=O)O)c2)o1 | 68* | -11 | 17 | 1 | -6 | 9
O=C1/C(=C/c2cccs2)SC(=S)N1c1ccccc1 | -3 | -14 | -41 | 0 | -27 | -31
COc1cc(OC)c(OC)cc1CNC(=O)CCN1C(=O)c2cccc([N+](=O)[O-])c2C1=O | -4 | -12 | -40 | 3 | 3 | 3
O=C(NCCN1CCCC1=O)C1CCC(=O)N(CCc2cccc(F)c2)C1 (stereo not drawn) | 1 | 4 | 16 | 1 | 10 | 8
COc1ccc(OC)c(NC(=O)Nc2ccc(O)c3ccccc23)c1 | 37 | -2 | 108* | -2 | -31 | 1
CC1=CC(C)(C)N(C(=O)c2ccccc2)c2ccccc21 | 11 | 29 | -20 | -1 | 25 | 16
O=C(O)CNC(=O)c1ccccc1NC(=O)c1ccco1 | . | 12 | . | 1 | 7 | 0
SMILES | SKKanGAS inh | tim10-1 inh | PfHsp90 set2 | V-ATPase pHluor | tim23-1 inh | TIM10 inh
CC1CCc2nc(NC(=O)Cc3cccs3)sc2C1 (stereo not drawn) | 3 | 39 | 8 | 0 | 49 | 29
O=C(Cn1ccc(NC(=O)OCc2ccccc2)nc1=O)NCCCn1ccnc1 | . | 8 | . | 0 | 1 | -1
CCC(=O)c1ccc(OCC(=O)NCc2ccccc2CN2CCCC2)cc1 | . | 6 | 28 | 1 | 6 | 9
Cc1ccc(C)c(S(=O)(=O)N2CCN(C(=O)c3n[nH]c(=O)c4ccccc34)CC2)c1 | . | -10 | 3 | 0 | -9 | 3
O=C(Nc1nnc(-c2ccc3c(c2)CCCC3)o1)C1COc2ccccc2O1 (stereo not drawn) | 99* | 13 | -123 | 4 | 32 | 5
C/C(CC(=O)Nc1ccc(Cl)c(C(F)(F)F)c1)=N\NC(=O)c1cc2ccccc2cc1O | 95* | 38 | -5 | -1 | 39 | 20
Cc1cccc(NC(=O)c2cc(-c3cccnc3)nc3c(C)cccc23)n1 | -2 | 32 | -57 | 0 | 21 | 6
CCN1CCN(c2cc3c(cc2F)c(=O)c(C(=O)O)cn3C2CC2)CC1 | 103* | 8 | 13 | 2 | 7 | 4
CCCCCCCC(=O)NNC(=O)c1c(O)c2ccccc2n(CC)c1=O | 99* | -20 | 7 | 1 | 17 | -18
CCc1cccc2c(C(=O)COC(=O)/C=C/c3ccc(O)c(OC)c3)c[nH]c12 | 51* | -11 | -9 | 0 | 13 | 10
Cc1ccccc1NC1=C/C(=N\S(=O)(=O)c2ccc(C(=O)O)cc2)c2ccccc2C1=O | 95* | 27 | -18 | -4 | 48 | 21
COC(=O)c1ccc(CN(c2ccc(C(=O)O)c(O)c2)S(=O)(=O)c2ccc(Cl)c([N+](=O)[O-])c2)cc1 | 55* | . | -18 | 2 | . | .
CC1(c2cccc(Br)c2)NC(=O)N(CC(=O)Nc2ccc3c(c2)OCCO3)C1=O (stereo not drawn) | . | -10 | -2 | -2 | 4 | 9
O=C(Nc1nnc(C2=COCCO2)o1)c1cccc(C(F)(F)F)c1 | 56* | 28 | -12 | 7 | 17 | 15
Cc1[nH]n(-c2ccccc2)c(=O)c1/C=N/NC(=O)c1cccc(F)c1 | 68* | -7 | -35 | -1 | 10 | 19
CC[C@@H]1CC=C[C@H]2[C@H]1C(=O)N(Cc1ccccc1)[C@H]2c1ccc(C(F)(F)F)cc1 | 40 | 36 | 8 | 5 | 43 | 35
CCn1c(C)nc2cc(C(=O)NNC(=S)NC(=O)c3ccc(OC)cc3)ccc21 | 59* | 9 | 60 | -1 | 22 | -1
COc1cc(/C=N/NC(=O)c2ccncc2)ccc1OC(=O)c1cc(OC)c(OC)c(OC)c1 | 7 | 3 | -23 | 1 | 5 | 17
Cc1ccc(NN2C(=O)C=CC2=O)cc1 | 1 | 5 | 42 | 2 | 15 | -11
CC(C(=O)Nc1cccc(S(=O)(=O)N2CCOCC2)c1)N1CCN(c2ccc(F)cc2)CC1 (stereo not drawn) | 7 | 8 | -18 | -2 | 10 | 8
COC(=O)N1C(=O)[C@](c2ccccc2)(C(C)C)N1C(=O)OC | -1 | 20 | -14 | 1 | 23 | 23
